Assay outcomes from PubChem BioAssay.
Compounds with a hit are over-represented: about 5.9% of the library has one in this group of screens.
GLP1R ag: activates the human GLP-1 receptor. P43220. HEK293 GLP-1R CRE-luciferase, luminescence, 4-6 h; cells express a hypersensitive GLP-1R form. 380,000 tested, 0.007% active. AID 624172. Potency, µM (top dose mostly 45.6 µM), inactives show top-dose activation, most hits filed as activators; also: % of control where 0% means no effect
Target sequence (P43220 whole entry, looked up): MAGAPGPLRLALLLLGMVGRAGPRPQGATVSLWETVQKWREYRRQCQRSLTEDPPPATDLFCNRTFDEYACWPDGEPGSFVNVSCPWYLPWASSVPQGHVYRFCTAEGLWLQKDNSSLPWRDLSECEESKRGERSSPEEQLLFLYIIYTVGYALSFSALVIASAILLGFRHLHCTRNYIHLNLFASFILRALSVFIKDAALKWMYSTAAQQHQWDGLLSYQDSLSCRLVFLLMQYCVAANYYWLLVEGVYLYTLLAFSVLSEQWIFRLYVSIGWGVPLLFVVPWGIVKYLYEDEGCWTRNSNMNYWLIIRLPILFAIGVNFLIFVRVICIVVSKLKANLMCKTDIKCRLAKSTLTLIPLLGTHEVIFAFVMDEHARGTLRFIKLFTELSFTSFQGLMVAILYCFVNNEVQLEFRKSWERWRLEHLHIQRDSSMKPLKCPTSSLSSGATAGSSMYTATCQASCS
RORg inh: blocks mouse ROR gamma transcriptional activity; 310,000 tested, 5.4% active; P51450; Drosophila S2 Gal4-RORgamma UAS-luciferase reporter, 20 h; Potency, µM (titrated, usually from 53.6 µM), for the others: at the top dose activity change, negative = inhibition, actives largely listed as inhibitors; also: % is scaled to controls: 0 for no effect and ±100 for the full control effect; nearly all actives have a fitted effect of over 60% in size
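Luminescence from a UAS-regulated Photinus luciferase reporter in stably transfected Drosophila Schneider cells is measured; decreased signal marks ROR gamma inhibition. Fusion expression is induced by 700 uM copper sulfate for 20 hr.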
VP16 counter: Gal4-VP16 reporter inhibition counter-screen; Drosophila S2 Gal4-VP16 UAS-luciferase, luminescence, 20 h; Potency, µM (doses to about 53.6 µM), for the others: at the top dose activity, negative = inhibition, hits mostly inhibitors; 310,000 tested, 3.5% active;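 also: Gal4-VP16 expression switched on by copper sulfate through the metallothionein promoter; % is scaled to controls: 0 for no effect and ±100 for the full control effect; nearly all actives have a fitted effect of over 50% in size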
HEK293 tox: cytotoxic in the GLP-1 receptor inverse agonist counter-screen; 410,000 tested, 0.13% active; HEK293 cAMP-luciferase reporter cells, luminescence, 24 h; Potency, µM (doses to about 38.3 µM), for the others: at the top dose activity change, negative = inhibition, hits mostly inhibitors; AID 624418;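 also: loss of luciferase light is scored as toxicity; % is scaled to controls: 0 for no effect and ±100 for the full control effect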
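Luminescence readout: signal drop marks cytotoxicity. Plated cells grew 12 h at 37 °C, 5% CO2, received 23 nL compound for 24 h, then got luciferase reagent, read after 12 min at RT.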
GLP-1R inv ag: inverse agonists of human GLP-1 receptor; P43220; HEK293 GLP-1R CRE-luciferase, luminescence, 24 h; GLP-1R form is constitutively active; Potency, µM (top dose mostly 38.3 µM), for the others: at the top dose activity change, negative = inhibition, usual class: inhibitors; 410,000 tested, 1.6% active; AID 624417; also: % is scaled to controls: 0 for no effect and ±100 for the full control effect; nearly all actives have a fitted effect of over 55% in size
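qHTS in 1536-well format: reporter HEK293 cells expressing constitutive GLP-1R activity in DMEM + 10% Nu serum, 24 hr with compounds at 37 deg C, luminescence read after 12 min with detection reagent.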
* hit, by the source's call; [ ] = remark or other dose. Calls follow the shape of the dose curve; as a rule, active = well fitted curve in the direction sought with a large enough effect; inconclusive = small, poorly fitted or top-dose-only effect, or another doubt; inactive = no such curve, though single readings can be large; an effect the other way counts as inactive or inconclusive. Potency is read from the fitted curve at half-maximal effect.

Screening OC[C@H]1O[C@@H](n2cnc3cncnc32)[C@H](O)[C@@H]1O returned RORg inh 7.08µM* and VP16 counter 3.16µM*.
`Cc1ccc(CC(=O)N2CCN(c3ccc([N+](=O)[O-])cc3)CC2)cc1` gave GLP1R ag -5.2%, RORg inh inconclusive, VP16 counter 35.5µM*, HEK293 tox -26.7% and GLP-1R inv ag inconclusive.
Screening COc1ccc(C2=Nn3c(nnc3-c3ccc(OC)c(OC)c3)SC2)c(OC)c1 returned RORg inh 11.7% and VP16 counter -1.5%.
For Fc1ccc(-c2cc(-c3ccccc3)nc(-n3cccn3)n2)cc1 the results were GLP1R ag 16.4%, RORg inh 1µM*, VP16 counter inconclusive, HEK293 tox -20.4% and GLP-1R inv ag inconclusive.
Cc1ccc2c(Cl)cc(Cl)c(OCC(=O)Nc3cc(S(=O)(=O)N(C)C)ccc3C)c2n1 was read as GLP1R ag 19.1%, RORg inh -138.4%, VP16 counter inconclusive, HEK293 tox 0.1% and GLP-1R inv ag inconclusive.
Screening CC(=O)Oc1ccc(C(=O)Nc2ccc(C3(C#N)CCCC3)cc2)cc1 returned GLP1R ag -5.9%, RORg inh 0.355µM*, VP16 counter 0.398µM*, HEK293 tox -11.4% and GLP-1R inv ag 2.24µM*.
`Cc1ccc(N(C(=O)c2nsc(Cl)c2Cl)C(C(=O)NC2CCCC2)c2ccc(O)cc2)cc1C` (stereo unspecified) gave GLP1R ag 4.7%, RORg inh inconclusive, VP16 counter inconclusive, HEK293 tox -0.7% and GLP-1R inv ag inconclusive.
`O=C(Nc1ncc(Cc2cccc(Cl)c2)s1)c1cccs1` gave GLP1R ag 7.9%, RORg inh 7.08µM*, VP16 counter 15.8µM*, HEK293 tox inconclusive and GLP-1R inv ag inconclusive.
Screening Cc1cccc(-n2ncc3c(Nc4c(C)cc(C)cc4C)ncnc32)c1 returned HEK293 tox -30.6% and GLP-1R inv ag 5.62µM*.
`Clc1cccc(-n2cc(-c3ccccc3)c3c(NC4CCCC4)ncnc32)c1` gave HEK293 tox 1.3% and GLP-1R inv ag -0.9%.
Screening CCN(CC)c1ccc(CNc2nc3ccccc3n2CCN2CCCCC2)cc1 returned GLP1R ag 16.3%, RORg inh 8.91µM*, VP16 counter inconclusive, HEK293 tox inconclusive and GLP-1R inv ag inconclusive.
CC1CCC(NC(=O)CCc2cn(Cc3ccccc3Cl)c3ccccc23)CC1 (stereo unspecified) was read as HEK293 tox -5.0% and GLP-1R inv ag -24.6%.
`CC1=NN(C(N)=S)C(=O)C1N=Nc1cccc(C(=O)O)c1` (stereo unspecified) gave GLP1R ag -7.0%, RORg inh 11.2µM*, VP16 counter inconclusive, HEK293 tox -14.8% and GLP-1R inv ag -13.3%.
`CCCc1cc(=O)n2[nH]c(NC(=O)c3ccc(C(C)(C)C)cc3)nc2n1` gave HEK293 tox -10.8% and GLP-1R inv ag -12.0%.
For CC(=O)N1CCc2cc(S(=O)(=O)NC(Cc3ccccc3)C(=O)Nc3cc(C)ccc3C)ccc21 (stereo unspecified) the results were HEK293 tox 11.4% and GLP-1R inv ag 0.5%.
NCC1O[C@@H](O[C@@H]2C(O)[C@H](O[C@H]3OC(CO)C(O)C(N)C3O)[C@@H](N)C[C@H]2N)C(N)C(O)C1O (stereo partly specified) was read as GLP1R ag 2.2%, RORg inh 0.8% and VP16 counter 2.3%.
`COc1ccc(OC)c(NC(=O)c2c(NCc3ccc(C)o3)sc3c2CCCCC3)c1` gave HEK293 tox -0.9% and GLP-1R inv ag 6.2%.
For COc1ccc(Cl)cc1-c1n[nH]c(=S)n1C the results were GLP1R ag 8.5%, RORg inh inconclusive, VP16 counter 1.8%, HEK293 tox -5.8% and GLP-1R inv ag 16.1%.
For CC(=O)NCCNc1ccnc(-c2ccccc2C)n1 the results were RORg inh 3.2% and VP16 counter -21.6%.
For S=c1[nH]nc(COc2ccccc2)n1C1CCCCC1 the results were GLP1R ag -15.0%, RORg inh 1.78µM*, VP16 counter 3.98µM*, HEK293 tox -17.9% and GLP-1R inv ag inconclusive.
For CCOC(=O)Cc1csc(N/N=C/c2ccccc2)n1 the results were GLP1R ag 17.3%, RORg inh 15.8µM*, VP16 counter -28.2%, HEK293 tox -12.2% and GLP-1R inv ag inconclusive.
S=C(NCCC(c1ccccc1)c1ccccc1)Nc1ccccc1Cl was read as GLP1R ag -2.9%, RORg inh 12.6µM*, VP16 counter inconclusive, HEK293 tox inconclusive and GLP-1R inv ag inconclusive.
`Cc1cc(C)n(-c2nc3ccccc3c(=O)n2OCC(N)=O)n1` gave GLP1R ag 0.4%, RORg inh 6.31µM*, VP16 counter 20µM*, HEK293 tox 4.4% and GLP-1R inv ag 0.0%.
Screening CCN1C(=O)S/C(=C/c2ccc(Sc3nc4ccccc4[nH]3)o2)C1=O returned GLP1R ag -4.3%, RORg inh 5.62µM*, VP16 counter 3.16µM*, HEK293 tox -7.9% and GLP-1R inv ag 76.4%.
Screening Cc1nc2c(-c3ccccc3)c(C)[nH]n2c(=O)c1Cc1ccc(Br)cc1 returned HEK293 tox -15.6% and GLP-1R inv ag inconclusive.
For CCc1c(C(=O)NNC(=S)NCCc2ccccc2)csc1C the results were GLP1R ag -15.6%, RORg inh inconclusive, VP16 counter inconclusive, HEK293 tox -31.6% and GLP-1R inv ag inconclusive.
For COc1ccc(NC(=S)N(CCc2ccc(OC)c(OC)c2)Cc2ccccn2)cc1 the results were GLP1R ag 8.8%, RORg inh inconclusive, VP16 counter -21.0%, HEK293 tox -18.7% and GLP-1R inv ag -5.2%.
For CCCC[C@@H]1C[C@H]1C(NC(=O)c1cccs1)c1ccc(C(F)(F)F)cc1 (stereo partly specified) the results were RORg inh -25.2% and VP16 counter 1.4%.
`N=c1c2c(-c3ccccc3)c(-c3ccccc3)n(Cc3ccco3)c2ncn1Cc1ccco1` gave GLP1R ag -18.7%, RORg inh inconclusive, VP16 counter 28.2µM*, HEK293 tox inconclusive and GLP-1R inv ag 8.91µM*.
For O=C(O)C=Cc1ccc(Cn2ccnc2)cc1 the results were RORg inh -16.9% and VP16 counter 3.9%.
Screening CCN(CCNC(=O)C1CCN(Cc2nc(-c3ccc(Cl)cc3)oc2C)CC1)c1ccccc1 returned GLP1R ag -4.9%, RORg inh inconclusive, VP16 counter inconclusive, HEK293 tox inconclusive and GLP-1R inv ag 2.51µM*.
COC(=O)c1ccc2c(=O)n(CCCCCC(=O)N3CCN(c4cc(C)ccc4C)CC3)c(=O)[nH]c2c1 was read as HEK293 tox -5.2% and GLP-1R inv ag 37.9%.
For COc1cc(NC(=O)c2cccc(C)c2)ccc1NC(=O)c1cc2ccccc2o1 the results were GLP1R ag -1.5%, RORg inh inconclusive, VP16 counter 12.6µM*, HEK293 tox -16.6% and GLP-1R inv ag -27.3%.
